Screening data as filed in PubChem BioAssay.
esBAF inh: inhibitors of esBAF chromatin remodeling in mouse ES cells. 2% of 350,000 active. reporter increase, % at 12.5 µM. AID 602393. Bmi1-luciferase knock-in reporter, 24 h; 100% = twice the neutral-well signal; in the data active = activation above about 40%; inconclusive = no clear call, values can overlap the other calls;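 note: 0% = median of the plate's neutral control wells and 100% = double that signal; a rise in the Bmi1 reporter signal indicates esBAF inhibition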
ssDAF-12 act: S. stercoralis DAF-12 activation, primary screen | HEK293 ssDAF-12/GRIP1 lit1-tk-luc reporter, luminescence; % of 3 µM dafachronic acid response | activation, % at 6.8 µM | 1% of 370,000 active | AID 652126;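 active = activation above the mean over all tested compounds plus 3 SD, cut at about 0.9% in these data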;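 note: 0% = DMSO-only wells and 100% = 3 µM delta7-dafachronic acid wells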
hgDAF-12 ag: hgDAF-12 agonism, primary luciferase screen; activation, % at 6.8 µM; 1.8% of 370,000 active; AID 687014; HEK293 GAL4-hgDAF12 UAS-luciferase reporter, agonist luminescence; normalized to butyrate control;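 active = activation above a cutoff set at the mean of all screened compounds plus 3 SD, cut at about 10% in these data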;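 note: 0% = DMSO wells and 100% = sodium butyrate wells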
hcDAF12 agonist: activators of H. contortus DAF-12 nuclear receptor; HEK293 hcDAF-12 lit1-tk-luc reporter, luminescence; 0% DMSO, 100% Δ7-dafachronic acid; activation, % at 6.8 µM; 1.4% of 370,000 active;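 active = activation above the mean of all tested compounds plus 3 SD, cut at about 5.5% in these data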;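 note: 100% = response to 3 µM Δ7-dafachronic acid high control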
Wnt act: Wnt/beta-catenin pathway activation; Wnt/beta-catenin reporter cell assay, activator, plate reader; activation, % at 9.35 µM; 1.2% of 300,000 active; in the data active = activation above about 30%, passing the limit was not always enough; inconclusive = no clear call, values can overlap the other calls;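 note: 0% = neutral control wells and 100% = positive control wells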
DAX1 StAR inh: inhibitors of DAX1 repression of SF-1 activated StAR promoter | HEK293T StAR-luciferase reporter, SF-1/DAX-1 repression relief | inhibition, % at 6.8 µM | 1.1% of 370,000 active | AID 652010;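 active = inhibition above the mean over all tested compounds plus 3 SD, cut at about 3.6% in these data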;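 note: 0% = DAX-1 cells with DMSO and 100% = cells lacking DAX-1 with DMSO; higher inhibition means more luminescence from relief of DAX-1 repression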
* = called active by the depositor; ? = inconclusive; nt = not tested or not shown; ! = repeats disagree. Sampled rows, rich in hits. Any-hit rate of the full collection: about 4.2%.

SMILES | esBAF inh | ssDAF-12 act | hgDAF-12 ag | hcDAF12 agonist | Wnt act | DAX1 StAR inh
Cn1c(=NC(=O)c2ccccc2[N+](=O)[O-])sc2cccc(F)c21 | 24 | -1 | 13* | 0 | ? | 3
CC(C)Cn1cnc2c(SCc3ccccc3Cl)nc(N)nc21 | 55* | -1 | 0 | -1 | 1 | -2
Cn1cc(Br)c(C(=O)N2CCc3ccccc32)n1 | nt | 0 | 4 | 5.9* | 4 | 1
Cn1c(C(=O)NCC2CCCO2)cc2oc3ccccc3c21 (stereo unspecified) | 76* | -1 | 10 | 1 | nt | 2
NC(=N\N=Cc1ccccc1)/C(N)=N/N=Cc1ccccc1 | 50* | -1 | 1 | 0 | -4 | 0
C[C@H](CO)N1C[C@H](C)[C@H](CN(C)Cc2ccc(C(F)(F)F)cc2)Oc2ccc(NC(=O)Nc3ccc(C(F)(F)F)cc3)cc2CC1=O | 3 | nt | nt | nt | nt | nt
CCCNC(=O)[C@@H]1[C@@H](CO)[C@@H]2Cn3c(cccc3=O)[C@H]1N2Cc1ccccc1 | 1 | nt | nt | nt | nt | nt
Oc1ccc(/C=N\Nc2cc(N3CCOCC3)nc(N3CCOCC3)n2)c(O)c1 | 1 | -2 | -1 | -2 | 0 | -1
CC/C(=N/NC(=O)c1ccccc1)c1ccc(OCCN2CCOCC2)cc1 | nt | 1.6* | 10 | 2 | 5 | 2
O=C(N/N=C/c1ccccc1Cl)c1ccc(F)cc1 | 16 | -2 | 13* | 3 | nt | 2
COc1ccccc1C1=NN(C(=S)Nc2ccccc2)C(c2ccco2)C1 (stereo unspecified) | 56* | 0 | 7 | 3 | nt | 1
O=C(CC(=O)Nc1ccccc1)Nc1ccccc1 | nt | 0 | 1 | -1 | 1 | 0
CO[C@H]1CN(C)C(=O)c2ccc(NC(=O)c3ccc4c(c3)OCO4)cc2OC[C@H](C)N(CCC(F)(F)F)C[C@H]1C | -5 | nt | nt | nt | nt | nt
N/C(=N\OC(=O)COc1ccc(Cl)cc1Cl)c1cccnc1 | 56* | -2 | 10 | -2 | 30 | -1
Nc1[nH]nc2nc3ccccc3cc12 | -4 | -1 | 3 | 3 | 1 | 1
COc1ccc(-n2c(O)c(/C=N/NS(=O)(=O)c3ccc(C)c([N+](=O)[O-])c3)c3ccccc3c2=O)cc1OC | nt | -1 | 0 | 0 | -7 | 0
CC(C)CN(CCOc1cccc(N2C(=O)C3=C(CCCC3)C2=O)c1)CC(C)C | nt | -1 | 4 | 0 | 42* | 1
CN1C(=O)C2(Nc3ccccc3-c3nc4ccccc4n32)c2ccccc21 (stereo unspecified) | 9 | -1 | -1 | -1 | nt | 0
CCCNC(=O)Nc1ccc2c(c1)C(=O)N(C)[C@@H]1CC[C@H](CC(=O)NC)O[C@@H]1CO2 | 8 | nt | nt | nt | nt | nt
COCC(=O)N(C)C[C@@H]1Oc2cc(-c3ccc(C#N)cc3)ccc2S(=O)(=O)N([C@@H](C)CO)C[C@H]1C | 3 | nt | nt | nt | nt | nt
CC(=O)N1c2ccccc2Oc2cc3ccccc3cc21 | nt | 0 | 6 | 5.7* | ? | 1
CCOC(=O)Nc1nc2ccccc2s1 | ? | 0 | 11* | 4 | nt | 3
CCC(=O)Nc1ccc2c(c1)C(=O)N(C)C[C@@H](OC)[C@H](C)CN(Cc1cc(-c3ccccc3)on1)[C@H](C)CO2 | 12 | nt | nt | nt | nt | nt
C[C@H](CO)N1C[C@H](C)[C@@H](CN(C)CC2CCCCC2)Oc2ccc(NC(=O)Cc3ccccc3)cc2CC1=O | -6 | nt | nt | nt | nt | nt
COc1cc(NC(=O)C(C)C)ccc1NC(=O)c1cc2ccccc2o1 | 60* | -2 | 6 | 0 | 13 | 1
SMILES | esBAF inh | ssDAF-12 act | hgDAF-12 ag | hcDAF12 agonist | Wnt act | DAX1 StAR inh
O=C(O)c1cccc(NC(=O)c2cn(-c3ccccc3)nc2-c2cc3ccccc3o2)c1 | nt | -1 | 5 | 0 | 3 | 0
CC=Cc1ccc2n(c1=O)C[C@H]1[C@H](CO)[C@@H](C(=O)NCCC)[C@@H]2N1Cc1ccccc1 (mixture of isomers) | -7 | nt | nt | nt | nt | nt
COc1cccc(-c2nnc(SCc3nc4ccccc4s3)n2C)c1 | 14 | 0 | 2 | 5 | nt | 1
C/C=C/c1ccc2c(c1)O[C@H](CN(C)C(=O)C1CCCCC1)[C@H](C)CN([C@@H](C)CO)S2(=O)=O | -12 | nt | nt | nt | nt | nt
Cc1ccc(S(=O)(=O)N(C)C[C@@H]2Oc3ccc(NC(=O)C4CC4)cc3CC(=O)N([C@@H](C)CO)C[C@H]2C)cc1 | -2 | nt | nt | nt | nt | nt
COc1cc(C=O)ccc1OCCOCCOc1cc(C)ccc1Cl | nt | -1 | 0 | -1 | nt | -1
Cc1ccc(Cn2cc(-c3ccccc3)nn2)cc1 | 57* | -1 | 5 | 2 | 20 | 1
COc1ccc(CN(C)C[C@H]2Oc3ccc(NS(=O)(=O)c4c(C)noc4C)cc3CC(=O)N([C@H](C)CO)C[C@@H]2C)cc1 | 2 | nt | nt | nt | nt | nt
Fc1ccc(-c2nn3c(C4COc5ccccc5O4)nnc3s2)cc1 (stereo unspecified) | 42* | -1 | 2 | 0 | nt | 0
COc1cccc(-c2nc(-c3ccncc3)no2)c1 | nt | 0 | 10 | 5 | 35* | 1
O=c1c2cc3cc(Cl)ccc3nc2ncn1CCc1ccc(O)cc1 | nt | 0 | 3 | 3 | nt | 1
COc1ccc(Cn2c(-c3ccc(OC)cc3)nc3ccccc32)cc1 | nt | -1 | -1 | 0 | 0 | 1
COc1cccc2cc(C(C)=O)oc12 | -2 | -2 | 2 | -1 | 1 | 0
FC(F)(F)c1ccc(-c2csc(-c3ccno3)n2)cc1 | 50* | 0 | 2 | 1 | 23 | 0
CCCCC(=O)NNC(=S)NC(=O)CCC | -7 | 0 | 0 | 1 | nt | 1
CC(C)NC(=O)N[C@H]1CC[C@H](CCN)O[C@H]1CO | 0 | nt | nt | nt | nt | nt
c1ccc(-c2cn(CC3CCCCC3)nn2)cc1 | 65* | 0 | 10 | 2 | 32* | 0
O=C(NCC[C@H]1CC[C@H](NC(=O)c2cccnc2)[C@H](CO)O1)Nc1ccc(C(F)(F)F)cc1 | -2 | nt | nt | nt | nt | nt
Cc1ccc(-c2noc(CSc3ccccc3)n2)cc1 | 0 | 0 | 12* | 3 | 52* | 3.9*
O=[N+]([O-])c1ccc(Cl)c(C[n+]2cccc3ccccc32)c1 | -2 | 1.5* | -2 | 0 | 1 | 0
C[C@H]1CN([C@@H](C)CO)S(=O)(=O)c2ccc(C#CC3CC3)cc2O[C@H]1CN(C)C(=O)c1ccncc1 | -2 | nt | nt | nt | nt | nt
CC(=O)Nc1cccc(NC(=O)c2ccco2)c1 | -4 | -1 | 0 | 0 | nt | 0
